Test results published in PubChem BioAssay AID1159580 (chemical genetic matrix, 2015).
In all, about 5,500 compounds went through this assay and about 2,000 (36%) were called active. Inconclusive results (about 18%) are left out. Rule as the data show it: active = normalized growth mostly below about 0.91 (no sharp cut-off); inconclusive = no clear call, values can overlap the other calls; inactive = mostly above about 0.92. The list shows a part of the results.

Assay: chemical genetic growth profiling, strain panel (AID 1159580);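 also: tested at 20 µM; growth read once vehicle control cultures reached saturation at 30 °C; 1 = growth at the plate median or of vehicle wells; lower values mean less growth of the strain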
Details: S. cerevisiae deletion strains, growth OD
[1] = locus YAL021C, strain ccr4, hits give low values
[2] = locus YAL026C, strain drs2, hits give low values
[3] = locus YAL030W, strain snc1, hits give low values
[4] = locus YBL061C, strain skt5, hits give low values
[5] = locus YBR009C, strain hhf1, hits give low values
[6] = locus YBR023C, strain chs3, hits give low values
[7] = locus YBR171W, strain sec66, hits give low values
[8] = locus YBR231C, strain swc5, hits give low values
[9] = locus YBR279W, strain paf1, hits give low values
[10] = locus YCL011C, strain gbp2, hits give low values
[11] = locus YCL016C, strain dcc1, hits give low values
[12] = locus YCL069W, strain vba3, hits give low values
[13] = locus YCR088W, strain abp1, hits give low values
[14] = locus YDL005C, strain med2, hits give low values
[15] = locus YDL040C, strain nat1, hits give low values
[16] = locus YDR001C, strain nth1, hits give low values
[17] = locus YDR069C, strain doa4, hits give low values
[18] = locus YDR137W, strain rgp1, hits give low values
[19] = locus YDR159W, strain sac3, hits give low values
[20] = locus YDR297W, strain sur2, hits give low values
[21] = locus YDR334W, strain swr1, hits give low values
[22] = locus YDR335W, strain msn5, hits give low values
[23] = locus YDR392W, strain spt3, hits give low values
[24] = locus YEL003W, strain gim4, hits give low values
[25] = locus YEL037C, strain rad23, hits give low values
[26] = locus YEL061C, strain CIN8 (second series), hits give low values
[27] = locus YER015W, strain faa2, hits give low values
[28] = locus YER016W, strain bim1, hits give low values
[29] = locus YER111C, strain swi4, hits give low values
[30] = locus YER155C, strain BEM2 (second series), hits give low values
[31] = locus YFR010W, strain ubp6, hits give low values
[32] = locus YGL167C, strain pmr1, hits give low values
[33] = locus YGL173C, strain kem1, hits give low values
[34] = locus YGL227W, strain vid30, hits give low values
[35] = locus YGL240W, strain doc1, hits give low values
[36] = locus YGL253W, strain hxk2, hits give low values
[37] = locus YHR013C, strain ard1, hits give low values
[38] = locus YHR027C, strain rpn1, hits give low values
[39] = locus YHR030C, strain SLT2, hits give low values
[40] = locus YHR079C, strain IRE1, hits give low values
[41] = locus YHR142W, strain chs7, hits give low values
[42] = locus YJL092W, strain hpr5, hits give low values
[43] = locus YJL095W, strain BCK1 (second series), hits give low values
[44] = locus YJL095W, strain BCK1, hits give low values
[45] = locus YJL115W, strain asf1, hits give low values
[46] = locus YJL129C, strain trk1, hits give low values
[47] = locus YJL154C, strain vps35, hits give low values
[48] = locus YJL164C, strain tpk1, hits give low values
[49] = locus YJL166W, strain qcr8, hits give low values
[50] = locus YJL187C, strain SWE1, hits give low values
[51] = locus YJR066W, strain TOR1, hits give low values
[52] = locus YKL160W, strain elf1, hits give low values
[53] = locus YKR026C, strain gcn3, hits give low values
[54] = locus YKR091W, strain srl3, hits give low values
[55] = locus YLL001W, strain dnm1, hits give low values
[56] = locus YLL026W, hits give low values
[57] = locus YLL041C, strain sdh2, hits give low values
[58] = locus YLR027C, strain aat2, hits give low values
[59] = locus YLR113W, strain HOG1, hits give low values
[60] = locus YLR221C, strain rsa3, hits give low values
[61] = locus YLR258W, strain gsy2, hits give low values
[62] = locus YLR262C, strain YPT6 (second series), hits give low values
[63] = locus YLR320W, strain mms22, hits give low values
[64] = locus YLR342W, strain FKS1, hits give low values
[65] = locus YLR357W, strain rsc2, hits give low values
[66] = locus YLR370C, strain arc18, hits give low values
[67] = locus YLR384C, strain iki3, hits give low values
[68] = locus YML120C, strain ndi1, hits give low values
[69] = locus YMR058W, strain fet3, hits give low values
[70] = locus YMR125W, strain sto1, hits give low values
[71] = locus YMR129W, hits give low values
[72] = locus YMR205C, strain PFK2, hits give low values
[73] = locus YMR231W, strain pep5, hits give low values
[74] = locus YNL071W, strain lat1, hits give low values
[75] = locus YNL183C, strain NPR1, hits give low values
[76] = locus YNL209W, strain ssb2, hits give low values
[77] = locus YNL248C, strain rpa49, hits give low values
[78] = locus YNL322C, strain KRE1 (second series), hits give low values
[79] = locus YNR049C, strain mso1, hits give low values
[80] = locus YOR001W, strain rrp6, hits give low values
[81] = locus YOR070C, strain gyp1, hits give low values
[82] = locus YOR080W, strain dia2, hits give low values
[83] = locus YOR083W, strain WHI5, hits give low values
[84] = locus YOR106W, strain vam3, hits give low values
[85] = locus YOR231W, strain MKK1, hits give low values
[86] = locus YOR265W, strain rbl2, hits give low values
[87] = locus YOR270C, strain vph1, hits give low values
[88] = locus YOR290C, strain snf2, hits give low values
[89] = locus YPL051W, strain arl3, hits give low values
[90] = locus YPL078C, strain atp4, hits give low values
[91] = locus YPL106C, strain sse1, hits give low values
[92] = locus YPL240C, strain hsp82, hits give low values
[93] = locus YPL256C, strain CLN2, hits give low values

Measured: normalized growth

C=C1C(=O)[C@]23[C@H](O)[C@H]1CC[C@H]2[C@@]12CO[C@]3(O)[C@H](O)[C@@H]1C(C)(C)CC[C@@H]2O
inactive: [1] 1.02 | [2] 0.99 | [3] 1 | [4] 0.987 | [5] 0.948 | [6] 0.991 | [7] 0.999 | [8] 1.01 | [9] 1 | [10] 0.983 | [11] 0.972 | locus YCL061C, strain MRC1, hits give low values 1 | [12] 0.995 | [13] 1 | [14] 1.01 | [15] 0.993 | [16] 1 | [17] 1.04 | [18] 0.99 | [19] 1 | locus YDR195W, strain ref2 1.03 | [20] 1 | [21] 0.994 | [22] 1 | [23] 0.883 | [24] 0.992 | [25] 1 | [26] 1 | [27] 0.982 | [28] 1.01 | [29] 0.999 | [30] 0.984 | [31] 0.995 | [32] 0.995 | [33] 1 | [34] 1 | [35] 1.02 | [36] 1.02 | [37] 1.03 | [38] 0.986 | [39] 1.01 | [40] 0.992 | [41] 1.01 | [42] 1.02 | [43] 0.99 | [44] 0.974 | [45] 0.988 | [46] 1.03 | [47] 1.01 | [48] 0.972 | [49] 1.02 | [50] 1.02 | [51] 0.962 | [52] 1.04 | [53] 0.994 | [54] 0.995 | [55] 1 | [56] 0.992 | [57] 0.991 | [58] 1 | [59] 0.94 | [60] 0.975 | [61] 0.994 | [62] 1.01 | [63] 1.01 | [64] 1.01 | [65] 0.999 | [66] 0.973 | [67] 0.993 | [68] 0.982 | [69] 1 | [70] 1.02 | [71] 0.997 | [72] 1.02 | [73] 0.994 | [74] 1.01 | [75] 0.95 | [76] 0.993 | [77] 1.06 | [78] 0.994 | [79] 0.99 | [80] 0.964 | [81] 0.992 | [82] 0.998 | [83] 1.02 | [84] 1.02 | [85] 1.02 | [86] 0.984 | [87] 1.04 | [88] 0.996 | [89] 1.04 | [90] 1.04 | [91] 0.981 | [92] 0.975 | [93] 0.984

C=CCS(=O)C[C@H](N)C(=O)O (some centres undefined)
inactive: [1] 1 | [2] 1 | [3] 0.982 | [4] 1 | [5] 1 | [6] 1 | [7] 0.982 | [8] 0.981 | [9] 0.999 | [10] 0.992 | [11] 1.02 | [12] 0.984 | [13] 0.986 | [14] 1 | [15] 1.01 | [16] 1 | [17] 0.985 | [18] 0.97 | [19] 0.996 | locus YDR195W, strain ref2 0.986 | [20] 1 | [21] 1.01 | [22] 0.991 | [23] 0.979 | [24] 1 | [25] 1.01 | [26] 1.01 | [27] 1 | [28] 0.982 | [29] 1.01 | [30] 0.961 | [31] 0.998 | [32] 0.997 | [33] 0.999 | [34] 0.969 | [35] 0.994 | [36] 1 | [37] 0.981 | [38] 0.994 | [39] 1.02 | [40] 1.01 | [41] 1.02 | [42] 0.999 | [43] 0.998 | [44] 1.03 | [45] 0.992 | [46] 0.997 | [47] 0.995 | [48] 0.997 | [49] 0.991 | [50] 0.998 | [51] 0.952 | [52] 1 | [53] 0.984 | [54] 0.986 | [55] 1.01 | [56] 0.994 | [57] 0.995 | [58] 1 | [59] 1.02 | [60] 1 | [61] 0.987 | [62] 0.987 | [63] 1 | [64] 0.996 | [65] 0.961 | [66] 0.995 | [67] 0.994 | [68] 0.992 | [69] 0.998 | [70] 0.991 | [71] 0.976 | [72] 1.01 | [73] 0.998 | [74] 0.988 | [75] 0.971 | [76] 0.985 | [77] 1 | [78] 0.98 | [79] 0.997 | [80] 1.01 | [81] 1 | [82] 1.01 | [83] 0.962 | [84] 1 | [85] 1.01 | [86] 1.01 | [87] 1.02 | [88] 1 | [89] 0.983 | [90] 1.02 | [91] 0.929 | [92] 0.983 | [93] 1.02
